Screening data deposited in PubChem BioAssay by National Center for Advancing Translational Sciences (NCATS).
SMN2 splice enh: increases expression of the SMN2 splice variant; HEK293 SMN2-luciferase splicing reporter, luminescence, 30-36 h; Potency, µM (titrated, usually from 46.1 µM), actives largely listed as activators; actives 2.8% (n = 210,000); further: nearly all actives have a fitted effect of over 55% in size
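HEK293 cells carry an SMN2 […]–luciferase reporter in which exon 7 inclusion puts luciferase in frame. Cells were plated 10-12 h before compound addition, then incubated 30-36 h at 37C. ONE-Glo luminescence was read; sodium butyrate at 4.5 mM final served as control.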
ELG1 genotoxic: inducers of genotoxicity in HEK293T ELG1-luciferase cells. HEK293T ELG1-luciferase reporter, luminescence, 16 h. Potency, µM (series often up to 46 µM), most hits filed as activators. actives 1.3% (n = 330,000); further: nearly all actives have a fitted effect of over 60% in size
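Genotoxic stress is detected as increased luminescence from luciferase-tagged ELG1 in HEK293T cells, measured with ONE-Glo after a 16 hr treatment at 37 °C.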
FLuc modulator: counter-screen for miR-21 project: firefly luciferase inhibitors or activators; actives 6.9% (n = 360,000); purified FLuc, Km substrates, luminescence inhibition; AID 588342; Potency, µM (doses to about 57.5 µM), usual class: inhibitors; further: nearly all actives have a fitted effect of over 55% in size
Target sequence (P08659 whole entry, looked up): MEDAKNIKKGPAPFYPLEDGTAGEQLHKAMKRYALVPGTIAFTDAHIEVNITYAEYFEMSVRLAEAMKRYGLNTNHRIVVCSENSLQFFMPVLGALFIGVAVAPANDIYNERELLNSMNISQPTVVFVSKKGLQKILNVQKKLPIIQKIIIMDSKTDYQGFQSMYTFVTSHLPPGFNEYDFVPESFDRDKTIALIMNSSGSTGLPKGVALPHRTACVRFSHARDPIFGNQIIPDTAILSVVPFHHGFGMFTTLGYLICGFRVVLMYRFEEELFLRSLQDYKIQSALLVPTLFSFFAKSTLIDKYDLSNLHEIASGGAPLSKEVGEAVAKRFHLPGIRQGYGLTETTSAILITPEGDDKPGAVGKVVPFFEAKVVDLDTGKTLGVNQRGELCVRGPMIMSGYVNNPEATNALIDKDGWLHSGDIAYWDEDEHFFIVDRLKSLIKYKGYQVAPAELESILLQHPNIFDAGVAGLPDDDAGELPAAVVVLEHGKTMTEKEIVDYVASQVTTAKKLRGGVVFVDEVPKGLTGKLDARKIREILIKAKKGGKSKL
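Purified P. pyralis luciferase, 10 nM final, with Km-level 10 uM D-luciferin and 10 uM ATP in 50 mM Tris acetate pH 7.5, 10 mM Mg acetate, 0.01% Tween-20, 0.05% BSA; 6-point qHTS titration about 60 µM downward; luminescence read.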
Rab9 promoter act: activates the Rab9 promoter. Huh7 Rab9 promoter-luciferase reporter, luminescence, 24 h. Potency, µM (series often up to 9.22 µM), usual class: activators. actives 2.8% (n = 320,000). AID 485297; further: nearly all actives have a fitted effect of over 60% in size
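Huh7 cells stably carrying a Rab9 promoter-luciferase reporter, 1500 cells per well in OP-MEM I with 10% FBS, treated with compound 24 hours at 37C. Luciferase activity read by luminescence after 10 minutes with Amplite reagent.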
NPC1 prom act: NPC1 promoter activation; actives 2.4% (n = 320,000); AID 485313; Huh7 NPC1 promoter luciferase reporter, 24 h; Potency, µM (doses to about 9.22 µM), actives largely listed as activators; further: nearly all actives have a fitted effect of over 60% in size
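Luminescence from an NPC1 promoter-driven luciferase reporter in stably transfected Huh7 cells was measured after 24 h compound treatment at 37 °C, followed by 10 min ambient incubation with luciferase detection reagent.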
p53 reactivation: mutant p53 re-activation in reporter cells; Potency, µM (doses to about 92.2 µM), hits mostly activators; actives 0.063% (n = 320,000); H1299 p53-A138V BP100-luciferase reporter, luminescence, 24 h; further: nearly all actives have a fitted effect of over 45% in size
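H1299 (p53-null), stable ts p53-A138V + BP100-Luc; 1000 cells/well, Opti-MEM/10% FBS; cpd 4 pt, 1:5; 24 h, 37 deg C, 5% CO2; detection reagent 10 min RT; luminescence.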
Hits are given with their value; [ ] = another dose, or the depositor's remark. Most compounds without a hit are left out; they make up all but 7.4% or so of the library. The call rests on the fitted dose curve; in most records, active means well fitted curve in the direction sought with a large enough effect; inconclusive means small, poorly fitted or top-dose-only effect, or another doubt; inactive means no such curve, though single readings can be large; an effect the other way counts as inactive or inconclusive.

Results for COc1ccc(/C=N/Nc2cn[nH]c(=O)c2Cl)cc1 ?
SMN2 splice enh: inconclusive; ELG1 genotoxic: 21µM; FLuc modulator: inconclusive; Rab9 promoter act: inactive; NPC1 prom act: inactive; p53 reactivation: inactive

Results for CCCN(C(=O)c1ccco1)c1nnc(-c2cccc(C)c2)s1 ?
ELG1 genotoxic: inactive; FLuc modulator: 17µM; Rab9 promoter act: inconclusive; NPC1 prom act: inactive; p53 reactivation: inactive

How did Oc1ccc(-c2nccc(-c3ccccn3)n2)cc1 do in these assays?
ELG1 genotoxic: inconclusive; FLuc modulator: 17µM; Rab9 promoter act: inconclusive; NPC1 prom act: inconclusive; p53 reactivation: inactive

What do the screens show for `COc1ccc2nc(NC(=O)CN3C(=O)NC4(CCCC4)C3=O)sc2c1`?
ELG1 genotoxic: inactive; FLuc modulator: 12µM; Rab9 promoter act: inactive; NPC1 prom act: inactive; p53 reactivation: inactive

What do the screens show for `COC(=O)C(C)n1cnc2c(nnn2-c2ccccc2)c1=O` (stereo not given)?
ELG1 genotoxic: inactive; FLuc modulator: inactive; Rab9 promoter act: inactive; NPC1 prom act: inactive

How did O=C(Nc1cccnc1)c1cc(-c2ccc(Cl)cc2)on1 do in these assays?
SMN2 splice enh: inactive; ELG1 genotoxic: inactive; FLuc modulator: 1.51µM; Rab9 promoter act: inactive; NPC1 prom act: inactive; p53 reactivation: inactive

Results for NC(=O)c1c(NC(=O)c2cccnc2Cl)sc2c1CCCC2 ?
SMN2 splice enh: inactive; ELG1 genotoxic: inactive; FLuc modulator: 19µM; Rab9 promoter act: inactive; NPC1 prom act: inactive; p53 reactivation: inactive

How did COc1ccc2cc(C#N)c(N3CCOCC3)nc2c1 do in these assays?
ELG1 genotoxic: inactive; FLuc modulator: inactive; Rab9 promoter act: inactive; NPC1 prom act: inactive; p53 reactivation: inactive

Results for O=C(Cn1nnc(-c2ccc3c(c2)OCO3)n1)Nc1ccccc1C(=O)O ?
ELG1 genotoxic: inconclusive; FLuc modulator: 15µM; Rab9 promoter act: inactive; NPC1 prom act: inconclusive; p53 reactivation: inactive

What do the screens show for `CCN(CC)C(=O)Cn1c(=O)cc(C)c2c(C)nn(-c3cccc(Cl)c3C)c21`?
FLuc modulator: inactive

How did C[C@H](CO)N1C[C@H](C)[C@@H](CN(C)C(=O)Nc2ccc(C(F)(F)F)cc2)Oc2ccc(NS(=O)(=O)c3ccccc3)cc2C1=O do in these assays?
ELG1 genotoxic: inactive; p53 reactivation: inactive

How did CCCCC(=O)N(CCOC)c1nnc(-c2ccc(OC)cc2)s1 do in these assays?
SMN2 splice enh: inconclusive; ELG1 genotoxic: inactive; FLuc modulator: inactive[2.3 µM]; Rab9 promoter act: inactive; NPC1 prom act: inactive; p53 reactivation: inactive

What do the screens show for `CCn1cnc2cc(NCc3nc4ccccc4n3C)ccc21`?
SMN2 splice enh: 7.1µM; ELG1 genotoxic: 1.6µM; FLuc modulator: 3µM; Rab9 promoter act: 0.5µM; NPC1 prom act: 0.79µM; p53 reactivation: inconclusive

How did Cc1ccc(OCC(=O)Nc2ccncc2)cc1 do in these assays?
ELG1 genotoxic: inactive; FLuc modulator: 13µM; Rab9 promoter act: inactive; NPC1 prom act: inactive; p53 reactivation: inactive

Results for COc1ccc(-c2nn3c(-c4ccc(C)cc4)nnc3c3ccccc23)cc1 ?
SMN2 splice enh: inactive; FLuc modulator: inactive

How did COc1ccc(-n2nc(C(=O)NCC(=O)NC(C)C)c3ccccc3c2=O)c(OC)c1 do in these assays?
ELG1 genotoxic: inactive; FLuc modulator: inactive; Rab9 promoter act: inactive; NPC1 prom act: inactive; p53 reactivation: inactive

How did Cc1ccc(-c2cc(C(=O)NCc3ccco3)no2)cc1 do in these assays?
SMN2 splice enh: inconclusive; ELG1 genotoxic: inconclusive; FLuc modulator: inconclusive; Rab9 promoter act: 2.2µM; NPC1 prom act: 2.8µM; p53 reactivation: inconclusive

Results for COc1ccc(C(=O)Nc2cccc(/C(C)=N/NC(=O)c3ccc([N+](=O)[O-])cc3)c2)cc1OC ?
SMN2 splice enh: inactive; ELG1 genotoxic: inactive; FLuc modulator: 5.36µM; Rab9 promoter act: inactive; NPC1 prom act: inactive; p53 reactivation: inactive

Results for CCC(C)C(NC(=O)c1ccc(Cl)cc1)C(=O)O (stereo not given) ?
ELG1 genotoxic: inactive; FLuc modulator: inactive[2.3 µM]; Rab9 promoter act: inactive; NPC1 prom act: inactive; p53 reactivation: inactive

How did CN1CCN(c2ccc(NC(=O)c3ccc(-c4ccccc4F)o3)cc2)CC1 do in these assays?
ELG1 genotoxic: inconclusive; FLuc modulator: 2.69µM; Rab9 promoter act: 1µM; NPC1 prom act: 3.16µM; p53 reactivation: inconclusive

How did COc1cccc(C(=O)Nc2cccc(NC(=O)c3cccs3)c2)c1 do in these assays?
ELG1 genotoxic: inactive; FLuc modulator: 21µM; Rab9 promoter act: inactive; NPC1 prom act: inactive

Results for COc1ccc(-c2ccc(-c3noc(-c4cccc(OC)c4)n3)c(OC)n2)cc1 ?
SMN2 splice enh: inactive; ELG1 genotoxic: inactive; FLuc modulator: 7.6µM; Rab9 promoter act: inactive; NPC1 prom act: inactive; p53 reactivation: inactive

What do the screens show for `CN(C)c1ccc(C(=O)/C=C/c2ccco2)cc1`?
SMN2 splice enh: 13µM; ELG1 genotoxic: inconclusive; FLuc modulator: 0.38µM; Rab9 promoter act: 2.8µM; NPC1 prom act: 3.2µM; p53 reactivation: inconclusive

What do the screens show for `O=C(NCc1ccccc1)C(C(=O)c1ccc(F)cc1)n1ccccc1=O` (stereo not given)?
SMN2 splice enh: inactive; ELG1 genotoxic: inactive; FLuc modulator: inactive; Rab9 promoter act: inactive; NPC1 prom act: inactive; p53 reactivation: inactive

How did O=c1[nH]cnc2scc(-c3ccc(-c4ccccc4)cc3)c12 do in these assays?
SMN2 splice enh: 14µM; ELG1 genotoxic: 1.8µM; FLuc modulator: 1.2µM; Rab9 promoter act: 1.1µM; NPC1 prom act: 1.1µM; p53 reactivation: inactive

Results for O=C(NC(=S)NNC(=O)c1ccccc1O)c1ccc(F)cc1 ?
ELG1 genotoxic: inactive; FLuc modulator: 26.9µM; Rab9 promoter act: inactive; NPC1 prom act: inactive

How did N#Cc1ccc2c(c1)C[C@]1(c3ccsc3)OC3=C(C(=O)OC4(CCCCC4)C3)C2O1 do in these assays?
FLuc modulator: inconclusive; Rab9 promoter act: inactive[1.84 µM]; NPC1 prom act: inactive[1.84 µM]

Results for COc1ccc2c(c1OC)C(=O)N(c1ccc(C)cc1)C2 ?
ELG1 genotoxic: 18µM; FLuc modulator: 3µM; Rab9 promoter act: 0.71µM; NPC1 prom act: 1.1µM; p53 reactivation: inactive

What do the screens show for `Cc1ccc(NC(=S)N2CCCC(c3nc4ccccc4[nH]3)C2)cc1` (stereo not given)?
SMN2 splice enh: inactive; ELG1 genotoxic: inactive; FLuc modulator: inactive; Rab9 promoter act: inactive; NPC1 prom act: inactive; p53 reactivation: inactive

What do the screens show for `CN(C)/C=C(\C#N)C(=O)N/N=C/c1ccc(F)cc1`?
SMN2 splice enh: inactive; ELG1 genotoxic: inactive; FLuc modulator: 17µM; Rab9 promoter act: inactive; NPC1 prom act: inactive; p53 reactivation: inactive

What do the screens show for `O=C(O)CCSCc1ccc(I)cc1`?
SMN2 splice enh: inactive[9.22 µM]

Results for CCc1ccc(CN(C)C(=O)CCc2nc3ccccc3n(-c3ccc(OC)cc3)c2=O)cc1 ?
SMN2 splice enh: inactive; ELG1 genotoxic: inactive; FLuc modulator: inactive; Rab9 promoter act: inactive; NPC1 prom act: inactive; p53 reactivation: inactive
